Bioassay records deposited in PubChem by National Center for Advancing Translational Sciences (NCATS).
ERK EGF inh: qHTS Assay for Inhibitors of the ERK Signaling Pathway using a Homogeneous Screening Assay; Stimulation with EGF. hit rate 0.41% among 130,000. Potency, µM (series often up to 11.5 µM), without a hit: at the highest dose activity change, negative = inhibition, actives largely listed as inhibitors. HEK293-V1b, EGF-stimulated phospho-ERK AlphaScreen; active means well fitted inhibition curve with a large enough effect;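 further: plate controls were stimulated vehicle wells for no effect and unstimulated vehicle basal for full effect; nearly all actives have a fitted effect of over 55% in size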
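After overnight plating in 1% FBS, HEK293-V1b cells received test compound for half an hour, then a 5 min pulse of EGF (25 nM); ERK phosphorylation in lysates was read by bead-based AlphaScreen.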
The depositor's hits bear a star; ! = not confirmed by another sample; [ ] = another dose, or the depositor's remark. Shown is part of a subset that was picked to be rich in hits. Potency means the concentration at half of the fitted maximal effect.

SMILES	ERK EGF inh
CCCc1cc(OC)c2c(c1)OCO2	-1.2%
O=C(O)c1ccc(/C=C2\SC(=S)N(Nc3ccccc3)C2=O)cc1	-11.4%[57.5 µM]
CC(/C=C/c1ccccc1)=N/NC(=O)c1cc([N+](=O)[O-])cc([N+](=O)[O-])c1	29.4%
COc1ccc(OCC(Cn2cnc3ccccc32)OC(C)=O)cc1 (stereo not given)	-2.6%
CCC(=O)Nc1ccc(Nc2nc(C)c([N+](=O)[O-])c(Nc3ccc(NC(=O)CC)cc3)n2)cc1	-1.5%
COc1cccc2c1C(=O)c1c(O)c3c(c(O)c1C2=O)C[C@@](O)(C(=O)CO)C[C@@H]3O[C@H]1C[C@H](N)[C@H](O)[C@H](C)O1	28.2µM*
COc1ccc(NC(=O)N2CCCC3(CCN(C(C)=O)CC3)C2)cc1	-3.2%
C=C1C2CC[C@]3(CCC4[C@@]5(C)CCC[C@@]4(CN(CCO)C5)[C@@H]3C2)[C@@H]1O (stereo not given in full)	-12.5%
CC(C)C(NS(=O)(=O)c1c(Cl)cccc1Cl)C(=O)OCC(=O)c1c[nH]c2ccccc12 (stereo not given)	25.1µM*
Cc1cc(/C=C2\SC(=S)N(C)C2=O)c(C)n1-c1cccc(O)c1	28.2µM*
N=c1c2c(ncn1CCCO)Oc1c(ccc3ccccc13)C2c1ccccc1 (stereo not given)	-10.6%[57.5 µM]
O=C(c1csnn1)N1CCC2(CCCN(c3ncccn3)C2)CC1	-2.4%
COc1cccc2c1C(=O)c1c(O)c3c(c(O)c1C2=O)C[C@](O)(C(C)=O)C[C@H]3O[C@@H]1C[C@H](N)[C@H](O)[C@H](C)O1	-0.6%[25.7 µM]
O[C@@H]1[C@@H]2c3cc4c(cc3CN3CCC(=C[C@@H]1O)[C@H]23)OCO4	2.8%[25.7 µM]
COc1ccc2nc(N=Nc3ccc(O)c4ccccc34)sc2c1	7.08µM*
O=C(N/N=C/c1cn(-c2ccccc2)nc1-c1cc2ccccc2o1)c1cccnc1	7.08µM*
O=C(O)c1cccc2c(-c3ccccc3)c(-c3ccccc3)[nH]c12	8.3%[57.5 µM]
CC(C)(C)c1ccc(OC(=O)c2cccnc2)cc1	1.1%
N[C@@H](CSS(=O)(=O)O)C(=O)O	-28.8%
COc1ccc(NC(=O)c2cc3cccc(OC)c3oc2=Nc2ccc(C(=O)O)cc2)cc1OC	-0.6%
N.N.N.N.N.N.N.N.N.N.N.N.N.N.O.O.[Cl-].[Cl-].[Cl-].[Cl-].[Cl-].[Cl-].[Ru].[Ru].[Ru]	15.8µM*
CC(C)C[C@@H](CC(=O)N[C@@H](CCC(=O)O)CC(=O)O)NC(=O)[C@@H]1CCCC[C@H]1NC(=O)C[C@@H](NC(=O)C[C@H](CO)NC(=O)[C@@H]1CNCC[C@H]1N)C(C)C	-13.7%
CN=C1S/C(=C\c2ccc(N3CCOCC3)cc2C)C(=O)N1C	0.3%
O=C(NC[C@@H](O)CO)c1c(I)c(C(=O)NC[C@@H](O)CO)c(I)c(N(CCO)C(=O)CO)c1I	20.4%[25.7 µM]
COc1cc2ncnc(NCc3ccc(Cl)cc3)c2cc1OC	2.24µM*
SMILES	ERK EGF inh
COc1ccc(/C(O)=C2/C(=O)C(=O)N(c3ncccn3)C2c2ccc(OC)cc2)cc1 (stereo not given)	-3.2%
Cc1[nH]n(-c2ccccc2)c(=O)c1N=Nc1ccc2c(c1)OCCO2	12.6µM*
Cc1nn(-c2ccccc2)c(N)c1C1(O)C(=O)N(C)c2ccccc21 (stereo not given)	7.1%
CCN(CCn1cccn1)Cc1ccccc1OCC(O)CN1CCc2ccccc2C1 (stereo not given)	-9.4%[57.5 µM]
O=C1/C(=C\c2ccc(-c3ccccc3[N+](=O)[O-])o2)C(c2ccccc2)=NN1c1ccccc1	28.2µM*
CC(=O)OC1CC(OC(C)=O)[C@]2(C)C(CC(=O)[C@]3(C)C2CC[C@@]2(C)C(C(=O)O)OC(=O)C4OC423)C1(C)C (stereo not given in full)	14.7%
COc1ccc(NC(=O)N2CC3(CCN(S(C)(=O)=O)CC3)C2)cc1	-9.2%
COC(=O)C/C=C1\c2ccc3c(c2[C@@H](OC)[C@@H]1C)OCO3	0.2%
C[C@]12C[C@H](O)CC(CO)(CO)C1[C@H](O)C[C@@]13CC4[C@@H](CC12)[C@@]4(C)C3 (stereo not given in full)	3.6%
COc1ccc2nc(N=NC3=C(O)CC(C)(C)CC3=O)sc2c1	0.9%
CCN(CC)c1ccc(NC2=C(Cl)C(=O)c3ccccc3C2=O)cc1	10µM*
C#CCCCC(=O)Nc1ccccc1	1.1%
CC1OC(n2cc(F)c(=O)[nH]c2=O)C(O)C1O (stereo not given)	5.2%
COCC(=O)N1CCC2(CCCN(C(=O)Nc3ccc(OC)cc3)C2)CC1	4.1%
O=C(O)c1ccc(OCCn2ccnc2)cc1	-6.7%[57.5 µM]
Cc1nn(CC(=O)NCc2cc3ccccc3[nH]2)c(C)c1[N+](=O)[O-]	14.1µM*
O=[N+]([O-])c1cc(S(=O)(=O)N2CCCC2)ccc1NN=C1CCCCC1	-2.0%
N#C/C(=C\c1ccc(-c2ccccc2[N+](=O)[O-])o1)C(N)=O	-3.7%[57.5 µM]
COc1ccccc1-c1ccc2ncnc(NCc3cccnc3)c2c1	65.6%
Cc1ccc(S(=O)(=O)N2C(=O)/C(=C3\SC(=S)NC3=O)c3ccccc32)cc1	0.8%[57.5 µM]
Cc1cc(NC(=O)Nc2ccc(N(C)C)cc2)c2cc(F)cc(F)c2n1	-4.4%
CCNc1ncc2nc(CCc3ccccc3)c(=O)n(C)c2n1	-3.1%
Cc1onc(-c2ccccc2)c1C(=O)N/N=C/c1cccc(O)c1	40.0%
COc1ccc(OCCn2nnc(-c3ccc(Cl)cc3)n2)cc1	3.6%
CC(=O)N(c1ccccc1C)C1CCCC1	8.2%
SMILES	ERK EGF inh
Cc1cc(N/N=C/c2ccccc2O)nc(-c2ccccc2O)n1	-1.3%
Cc1ccc(-c2cc(C(=O)Nc3ccccn3)c3ccccc3n2)o1	-4.2%
O=C(c1cnccn1)N1CCC[C@@]2(CCN(C(c3ccccc3)c3ccccc3)C2)C1	-2.4%
CCOC(=O)/C(C#N)=C(C)/C=C1\Sc2ccccc2N1CC	3.0%
CC(C)(C)Nc1oc(-c2ccccc2)nc1-c1cccc2ccccc12	-4.9%
O=C(O)c1cccc(Nc2ncnc3sccc23)c1	-2.4%
Cc1cccc(Nc2ncnc3nc[nH]c23)c1	28.2µM*
COC(=O)N1CCC2(CC1)CCN(c1ncccn1)CC2	13.9%
O=C(N/N=C/c1cn(-c2ccccc2)nc1-c1cccnc1)c1cccnc1	-1.6%
O=C(CN1CCc2ccccc21)NN1CC(=O)N(c2ccc(Cl)cc2)CC1=O	17.8µM*
O=C(Oc1ccc(NC2=C(Cl)C(=O)c3ccccc3C2=O)cc1)c1ccc([N+](=O)[O-])cc1	-1.5%
CC(=O)Nc1ccc(Nc2nc(C)c([N+](=O)[O-])c(Nc3ccccc3)n2)cc1	31.6µM*
COc1ccc(-n2c(C)cc(/C=C3/SC(=S)N(C)C3=O)c2C)cc1	-6.3%
O=S(=O)(c1ccccc1)N1CCC2(CCCN(Cc3ccncc3)C2)CC1	9.5%
COc1ccc(N(C(C)C(=O)N2CCC(Cc3ccccc3)CC2)S(C)(=O)=O)cc1 (stereo not given)	-3.3%
COC(=O)[C@H]1O[C@@H](c2cc(OC)c(C)c(OC)c2OCc2ccccc2)[C@H](C)[C@@H]2O[C@]12C	-9.0%
COC(=O)CC1C2(C)CC34OC5(C)O[C@@]6(C7/C(=C(/OC)C(C)C)C(=O)OC(c8ccoc8)[C@@]7(C)C(OC(=O)C(C)C)C(OC)[C@]6(O5)[C@@]13C)C(OC)[C@]4(OC)C2OC(C)=O (stereo not given in full)	-5.3%
COC(=O)[C@@]1(Cc2ccc(OC)cc2)[C@H]2c3cc(C(=O)N(C)C)n(Cc4ccc(C)c(F)c4F)c3C[C@H]2CN1C(=O)c1ccccc1	-2.8%
O=C1CCC/C1=C\c1ccccc1	-8.4%
CC[n+]1ccccc1/C=C/c1ccc(N(C)C)cc1	-2.6%
